Data from PubChem BioAssay (NCATS).
Inconclusive results are not listed. Active and inactive are the calls of the source. The call rests on the fitted dose curve; in most records, active means well fitted inhibition curve with a large enough effect; inconclusive means small, poorly fitted or top-dose-only effect; inactive means flat fitted curve, though single readings scatter.

biological target: Calcium and integrin-binding protein 1 (Homo sapiens) (UniProt Q99828); assay: Primary qHTS for Identification of Calcium Integrin Binding Protein 1 (CIB1) Competitor (AID 1508620); settings: CIB1-GST / FITC-alphaIIb peptide fluorescence polarization; series mostly up to 114 µM; activity change, negative = inhibition: at the top concentration;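 further: GST tagged CIB1 binding a fluorescein labelled alphaIIb integrin peptide tracer; top concentration of the series differs between compounds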
Sequence (Q99828 whole entry, looked up): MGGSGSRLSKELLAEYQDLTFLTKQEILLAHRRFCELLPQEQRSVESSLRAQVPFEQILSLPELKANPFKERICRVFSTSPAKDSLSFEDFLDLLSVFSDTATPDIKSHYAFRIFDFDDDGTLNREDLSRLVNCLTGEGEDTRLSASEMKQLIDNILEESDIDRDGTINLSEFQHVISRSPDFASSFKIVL
Outline: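 Fluorescence polarization competition: CIB1-GST (1 uM final) preincubated with compound 15 min at room temperature, then FITC-labeled alphaIIb peptide (100 nM final) added for another 15 min. Polarization read at Ex 480/Em 540.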
On the % scale 0 is the no-effect control and ±100 the full control effect.

Compound | activity change, negative = inhibition
Fc1cccc(CNc2ncnc3ccc(-c4ccccc4Cl)cc23)c1 | 5.69% (inactive)
COc1ccccc1C1=Nn2c(nnc2-c2cccc(OC)c2OC)SC1 | 5.04% (inactive)
O=C(NCc1ccc(F)cc1)n1c(-c2ccccc2)c(P(=S)(c2ccccc2)c2ccccc2)c2ccccc21 | -1.56% (inactive)
COC(=O)c1cccc(-c2noc(-c3ccccc3F)n2)c1 | 3.64% (inactive)
Cn1nnnc1Sc1ncnc2scc(-c3ccccc3[N+](=O)[O-])c12 | 1.22% (inactive)
O=C1c2ccccc2C(=O)N1c1cccc2ncccc12 | -0.712% (inactive)
O=c1c2ccccc2nc2sc(Nc3ccc(Br)cc3)nn12 | -0.29% (inactive)
FC(F)(F)c1cccc(N2CCN(C(=S)Nc3cccnc3)CC2)c1 | 0.253% (inactive)
CC(C)(C)Cc1nnc(NC(=O)CSc2ccccc2)s1 | 1.62% (inactive)
COc1ccc(C2Nc3ccccc3C(=O)N2Cc2ccccc2)cc1COc1ccc(NC(C)=O)cc1 (stereo not given) | 0.591% (inactive)
CC(=O)Nc1ccc(S(=O)(=O)Nc2ccc(C)c(C)c2)cc1 | 3.53% (inactive)
CC(C)c1ccccc1-c1ncc(F)c(NCc2ccc(-n3ccnn3)cc2)n1 | 5.11% (inactive)
COc1ccc(/C=C(\C)C2Nc3cccc4cccc(c34)N2)cc1 | -19% (inactive)
Cc1ccc(NC(=O)c2ccc3c(c2)CCC(=O)N3)cc1C | -0.11% (inactive)
Cc1ccc(N[S+](=O)([O-])c2cc3c(cc2CCc2ccccc2)NC(=O)CO3)cc1C | 4.54% (inactive)
S=C(Nc1ccc(Cl)c(Cl)c1)Nc1nnc(-c2ccncc2)s1 | -13.9% (inactive)
C[C@@H]1CN(S(=O)(=O)c2ccc3c(c2)OCCO3)CCN1S(=O)(=O)c1c(F)cccc1F | 0.975% (inactive)
Cc1cccc(-c2ccc3ncnc(N(C)Cc4ccco4)c3c2)c1 | 2.67% (inactive)
COc1ccc(NC(=O)c2cnn3c(-c4ccccc4)cc(C)nc23)cc1 | 1.5% (inactive)
c1nc(OCc2cnc[nH]2)c2cc(-c3ccc4c(c3)OCO4)ccc2n1 | -1.62% (inactive)

Compound | activity change, negative = inhibition
O=C(Nc1ccc(-n2cncn2)c(C(F)(F)F)c1)Nc1nnc(-c2ccncc2)s1 | 9.14% (inactive)
CC(=O)N1CCN(c2ccc(NCc3ccc(-c4cccc(Cl)c4)o3)cc2)CC1 | 1.47% (inactive)
Cc1cccc(-n2cnc3cc(C(=O)N4CCCC(C(C)C)C4)ccc32)c1 (stereo not given) | -3.3% (inactive)
COC(=O)c1ccccc1-c1ccc(/C=c2\sc3nc4cc(Br)cnc4n3c2=O)o1 | 82.8% (inactive)
CN(C)c1cccc(NS(=O)(=O)c2ccc(NC(=O)Cc3ccc(Cl)c(Cl)c3)cc2)c1 | -9.06% (inactive)
N=c1c2c(ccn1CCCCc1ccccc1)Oc1ccc3ccccc3c1C2c1ccccc1 (stereo not given) | 7.78% (inactive)
CCOc1ccc(CCNC(=O)c2ccnn2Cc2cccc(C)c2)cc1OCC | -2.12% (inactive)
Fc1ccc(Nc2cc(-c3ccccc3)nc(-c3ccncc3)n2)cc1F | 5.17% (inactive)
COc1ccccc1CNc1ccc(S(=O)(=O)Nc2nccs2)cc1 | 10.1% (inactive)
CC(=O)c1ccccc1-c1ncc(C)c(NCc2ccc(-c3cccnc3)cc2)n1 | 4.45% (inactive)
Cc1ccc(OCCn2c(CCNC(=O)c3ccccc3F)nc3ccccc32)cc1 | 5.6% (inactive)
Cc1cnc(-c2ccccc2C(C)C)nc1NCc1ccc(-c2nn[nH]n2)cc1 | -6.12% (inactive)
COc1cccc(NC(=S)N2CCN(c3ncc(C(F)(F)F)cc3Cl)CC2)n1 | 8.99% (inactive)
O=C(OCc1c(-c2ccccc2)no[n+]1[O-])c1ccccc1 | 5.33% (inactive)
CC(C)(C)OC(=O)N1CCN(c2ccc(NCc3ncc(-c4ccc(C#N)cc4)o3)cc2)CC1 | -0.676% (inactive)
O=C(Nc1ccc(-c2nc3ccccc3[nH]2)cc1)c1ccc2n[nH]nc2c1 | 4.23% (inactive)
O=C1NS(=O)(=O)c2cc(Br)ccc21 | 0.685% (inactive)
Cc1cc(-c2nnc3n2CCCC3)c(C)n1-c1ccccc1 | 0.923% (inactive)
COc1ccc2c(=O)n3nc(Nc4ccc5c(c4)CCC5)sc3nc2c1 | 0.645% (inactive)
COc1ccccc1CNC(=O)Nc1nnc(-c2ccncc2)s1 | 0.607% (inactive)
